PubChem BioAssay (NCI)
The panel holds about 83,000 compounds, 20% with a hit somewhere; the sample as a whole holds those more often.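 Activity criterion: percent growth below 10, measured after cells in 96-well plates were exposed to a single compound concentration for 48 hours.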 Values without a mark were called inactive. Activity calls are given as the source filed them.

Key:
Assay in all cases: NCI-60 one-dose screen, 48 h (100 = growth as untreated, 0 = no growth, -100 = all killed)
Conditions in all cases: 10 µM
[1] = test system: K-562 leukemia
[2] = test system: MDA-MB-231 breast
[3] = test system: SF-268 CNS
[4] = test system: SF-295 CNS
[5] = test system: SF-539 CNS
[6] = test system: UACC-257 melanoma
[7] = test system: M14 melanoma
[8] = test system: HCT-15 colon
[9] = test system: HT29 colon
[10] = test system: SNB-75 CNS
[11] = test system: SNB-19 CNS
[12] = test system: U251 CNS
[13] = test system: PC-3 prostate
[14] = test system: SK-MEL-5 melanoma
[15] = test system: UACC-62 melanoma
[16] = test system: LOX IMVI melanoma
[17] = test system: SK-MEL-28 melanoma
[18] = test system: DU-145 prostate
[19] = test system: RXF 393 renal
[20] = test system: MALME-3M melanoma

| Compound | growth [1] | growth [2] | growth [3] [%] | growth [4] | growth [5] | growth [6] | growth [7] | growth [8] | growth [9] | growth [10] | growth [11] [%] | growth [12] | growth [13] | growth [14] | growth [15] | growth [16] | growth [17] | growth [18] [%] | growth [19] | growth [20] [%] |
| --- | --- | --- | --- | --- | --- | --- | --- | --- | --- | --- | --- | --- | --- | --- | --- | --- | --- | --- | --- | --- |
| O=C(N/N=C/c1ccc([N+](=O)[O-])cc1)c1ccccc1Nc1cccc(C(F)(F)F)c1 | 107% | 80.5% | 98.4 | 105% | 60.7% | 95.5% | 86.4% | 98.6% | 69.8% | 87.1% | 105 | 89.2% | 91% | 83.1% | 90.8% | 98.1% | 91.7% |  |  |  |
| CCOc1ccccc1/C=N/N1CCCCCC1 |  | 96.3% | 93.7 | 83.8% | 109% | 115% | 107% | 100% | 104% | 77.2% | 108 | 103% |  |  | 109% | 90.3% | 107% | 111 | 99.9% |  |
| COc1ccc(-c2nn(-c3cccc(Cl)c3)cc2-c2c(C#N)c(N)n(N)c(=O)c2C#N)cc1 |  | 75.3% | 60.2 |  | 72.8% | 90.3% | 73.5% | 94.9% | 66.3% | 48.6% | 64 |  | 54% |  | 75.8% | 29.5% | 91.6% | 90.5 | 65.3% |  |
| CCN(CC)CCN1c2nc3ccccc3cc2Sc2cc3ccccc3nc21 | -69.1% (active) | -0.0354% (active) | 12.2 | -49.2% (active) | -100% (active) | 8.34% (active) | -65% (active) | 3.28% (active) | -92.3% (active) | -7.91% (active) | 36.4 | 5.23% (active) | -13.8% (active) | -68.1% (active) | -0.283% (active) | -100% (active) | -50.4% (active) |  |  |  |
| CN(C)CCCN1c2ccccc2CCc2ccc(Cl)cc21 |  | 15.8% | 59.4 | 75.6% | 83.5% | -11.9% (active) | 7.07% (active) | 51.4% | 18.8% | 39.2% | 96.1 | 55.4% | 40.8% |  | 7.82% (active) | 56.9% | 36.9% | 87.1 | 28.3% | 36.7 |
| CCOC(=O)/C(=C(\C)N)C1CC(=O)NC1=O (configuration not stated) | 83.6% | 112% | 108 | 101% | 105% | 101% | 97.2% | 103% | 105% | 95.1% | 101 |  | 92.1% | 97.9% | 103% | 95.7% | 98% |  | 102% | 111 |
| O=C(COc1cccc(/C=C2\CSc3ccc(Cl)cc3C2=O)c1)c1ccc(Cl)cc1 | 17.3% | 32% | 88.2 | 81.2% | 80.3% | 84.6% | 94.7% | 47.9% | 16.7% | 74.7% | 89.1 | 59.9% | 43.7% | 86.1% | 71.1% | 23.8% | 107% |  |  |  |
| COc1ccc2c(c1)CC=C1[C@@H]2CC[C@]2(C)C(=O)/C(=N/O)C[C@@H]12 |  | 86.9% | 76.4 | 74.9% | 98.7% | 118% | 94.3% | 75.8% | 67.8% | 58% | 93.4 | 96.4% |  | 89.7% | 97.7% | 70.3% | 112% | 96.6 | 64% |  |
| Nc1cc(-c2ccncc2)c[nH]c1=O |  | 115% | 103 |  | 104% | 111% | 107% | 103% | 103% | 76.6% | 111 | 103% | 89.1% | 106% | 109% | 91.7% | 105% | 110 | 125% | 123 |
| CC1C(=NC(=O)c2cnccn2)C(C)C(c2ccc(Cl)cc2)NC1c1ccncc1 (configuration not stated) |  | 97% | 108 | 117% | 86.1% | 94.3% | 91.9% | 78.8% | 73% | 78.5% | 88.4 | 76.4% | 75.6% | 88.2% | 91.3% |  | 101% | 114 | 100% |  |
| CN1CCN(C2=Nc3ccccc3Oc3ccc(Cl)cc32)CC1 |  | 76% | 109 | 94.8% | 111% | 96.5% | 103% | 103% | 88.3% | 59.5% | 104 | 102% | 83.8% |  | 98.7% | 103% | 110% | 108 | 108% | 91.7 |
| Cc1cc(=O)n2nnc3cc(Cl)c(Cl)cc3n12 |  | 107% | 101 | 111% | 108% | 102% | 96.9% | 103% | 106% | 95.6% | 110 | 94.8% | 94.4% | 110% | 106% | 87.3% | 105% | 105 | 91.9% |  |
| Cc1cc(Cl)ccc1Nc1nc(C(F)(F)F)ccc1C(=O)N/N=C/c1cccc(O)c1 | 20.7% | 39.7% | 39.3 | 6.71% (active) | 23.5% | 44.1% | 43.9% | 23% | 23.7% | 28.9% | 63.5 | 30.5% | 29.7% | -52.1% (active) | 38.7% | 35.9% | 52.4% |  |  |  |
| COc1ccc(C(=O)COc2cccc(/C=C3\Cc4ccccc4C3=O)c2)cc1 | 80.5% | 66.5% | 77.2 | 87.1% | 75.9% | 83.5% | 81.2% | 85.6% | 82.1% | 46.8% | 90.8 | 82.6% | 82% | 67.3% | 61.3% | 90.3% | 103% |  |  |  |
| COc1ccc(Cl)cc1Nc1nc(C(F)(F)F)ccc1C(=O)N/N=C/c1ccc(Cl)cc1 | 28.6% | 30.5% | 37.2 | 18.5% | 34% | 43.3% | 57.3% | 25.4% | 25.2% | 33.8% | 60.2 | 29.9% | 34.6% | 24.3% | 24.1% | 26.7% | 51.2% |  |  |  |
| O=C(N/N=C/c1c(Cl)cccc1Cl)c1ccccc1Nc1cccc(C(F)(F)F)c1 | 77.2% | 83.2% | 95.5 | 61.5% | 75% | 102% | 99.4% | 88.5% | 103% | 105% | 97 | 89.9% | 89.9% | 72.9% | 87.1% | 76.3% | 99.5% |  |  |  |
| C=C(NC(=O)C(=C)NC(=O)c1csc(C2=NC3c4csc(n4)C4NC(=O)c5csc(n5)C(C(C)(O)C(C)O)NC(=O)C5CSC(=N5)C(=CC)NC(=O)C(C(C)O)NC(=O)c5csc(n5)C3(CC2)NC(=O)C(C)NC(=O)C(=C)NC(=O)C(C)NC(=O)C(C(C)CC)NC2C=Cc3c(C(C)O)cc(nc3C2O)C(=O)OC4C)n1)C(N)=O (configuration not stated) |  | 9.76% (active) | 27.1 |  | 1.63% (active) | 26.4% | 2.27% (active) | 36.9% | 3.8% (active) | 66.7% | 66.6 | 8.08% (active) | 63.7% | -5.61% (active) | -17% (active) | -7.87% (active) | -34.5% (active) | 65.5 | -41.3% (active) | 26.9 |
